According to paper PMC7862700, “An all-to-all approach to the identification of sequence-specific readers for epigenetic DNA modifications on cytosine”:

What was measured:
Assay in all cases: DAPPL (digital affinity profiling via proximity ligation, sequencing); 10 mM Tris-HCl pH 7.5, 50 mM NaCl, 1 mM DTT, 4% glycerol, room temperature, 30 min; GST-TFs on glutathione beads, 16-mer random dsDNA library, 0.1% formaldehyde crosslink after washing; high values mean tight binding
Conditions in all cases: protein: recombinant; tags: N-terminal GST; dsDNA, one strand shown
FLI1 = target: T1, FLI1 (Homo sapiens, UniProt Q01543 1-452)
T1 sequence: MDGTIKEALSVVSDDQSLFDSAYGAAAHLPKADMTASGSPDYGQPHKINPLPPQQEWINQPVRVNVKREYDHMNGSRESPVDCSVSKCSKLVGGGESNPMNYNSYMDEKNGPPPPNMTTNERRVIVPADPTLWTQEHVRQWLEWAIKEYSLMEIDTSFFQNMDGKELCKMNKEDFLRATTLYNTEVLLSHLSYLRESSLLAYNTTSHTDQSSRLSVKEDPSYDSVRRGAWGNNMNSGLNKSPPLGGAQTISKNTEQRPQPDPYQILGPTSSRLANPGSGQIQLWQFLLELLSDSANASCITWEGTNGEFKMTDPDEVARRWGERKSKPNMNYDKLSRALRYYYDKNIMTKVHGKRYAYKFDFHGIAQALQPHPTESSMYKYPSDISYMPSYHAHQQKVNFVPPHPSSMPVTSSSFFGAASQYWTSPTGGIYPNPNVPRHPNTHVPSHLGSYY
Procedure, shortened: (§1)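 Human transcription factors fused to GST were expressed in yeast, captured on glutathione beads, given DNA barcodes and pooled with a GST-only negative control. Pools were incubated with 200 nmole of a 16-mer random double-stranded DNA library in Tris/NaCl/DTT/glycerol buffer at room temperature for 30 min. They were then washed, crosslinked with 0.1% formaldehyde, proximity-ligated (BsaI/T4 ligase, 1 h, 37 °C), PCR-amplified and sequenced on an Illumina NextSeq500. Binding signal is each 6-mer's read frequency for a factor divided by its frequency for the GST control.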

ELK1 = target: T2, ELK1 (Homo sapiens, UniProt P19419 1-428)
T2 sequence: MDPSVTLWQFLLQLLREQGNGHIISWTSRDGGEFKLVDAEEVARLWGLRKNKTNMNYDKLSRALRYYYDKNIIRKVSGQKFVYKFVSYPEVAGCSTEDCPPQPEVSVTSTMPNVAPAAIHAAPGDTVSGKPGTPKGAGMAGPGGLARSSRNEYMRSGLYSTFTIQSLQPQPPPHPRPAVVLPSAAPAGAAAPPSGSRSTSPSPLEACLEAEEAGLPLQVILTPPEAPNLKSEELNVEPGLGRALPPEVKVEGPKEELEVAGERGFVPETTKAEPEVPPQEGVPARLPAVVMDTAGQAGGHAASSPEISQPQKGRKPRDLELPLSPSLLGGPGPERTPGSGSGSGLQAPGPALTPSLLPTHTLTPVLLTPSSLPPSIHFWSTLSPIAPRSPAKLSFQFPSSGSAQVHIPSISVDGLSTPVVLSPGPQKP
Procedure, shortened: as §1

GABPA = target: T3, GABPA (Homo sapiens, UniProt Q06546 1-454)
T3 sequence: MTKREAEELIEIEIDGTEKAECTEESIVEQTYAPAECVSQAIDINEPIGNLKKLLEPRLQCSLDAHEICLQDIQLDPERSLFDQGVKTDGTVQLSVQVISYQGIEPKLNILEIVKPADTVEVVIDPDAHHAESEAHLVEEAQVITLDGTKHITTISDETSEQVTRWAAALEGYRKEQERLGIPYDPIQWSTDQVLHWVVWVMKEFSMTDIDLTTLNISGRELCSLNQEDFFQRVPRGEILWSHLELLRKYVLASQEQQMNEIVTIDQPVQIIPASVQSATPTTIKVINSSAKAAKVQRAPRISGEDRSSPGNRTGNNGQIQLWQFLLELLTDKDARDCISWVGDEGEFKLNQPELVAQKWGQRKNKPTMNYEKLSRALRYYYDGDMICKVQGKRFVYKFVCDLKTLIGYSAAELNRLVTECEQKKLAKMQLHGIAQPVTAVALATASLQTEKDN
Procedure, shortened: as §1

ERG = target: T4, ERG (Homo sapiens, UniProt P11308 1-479)
T4 sequence: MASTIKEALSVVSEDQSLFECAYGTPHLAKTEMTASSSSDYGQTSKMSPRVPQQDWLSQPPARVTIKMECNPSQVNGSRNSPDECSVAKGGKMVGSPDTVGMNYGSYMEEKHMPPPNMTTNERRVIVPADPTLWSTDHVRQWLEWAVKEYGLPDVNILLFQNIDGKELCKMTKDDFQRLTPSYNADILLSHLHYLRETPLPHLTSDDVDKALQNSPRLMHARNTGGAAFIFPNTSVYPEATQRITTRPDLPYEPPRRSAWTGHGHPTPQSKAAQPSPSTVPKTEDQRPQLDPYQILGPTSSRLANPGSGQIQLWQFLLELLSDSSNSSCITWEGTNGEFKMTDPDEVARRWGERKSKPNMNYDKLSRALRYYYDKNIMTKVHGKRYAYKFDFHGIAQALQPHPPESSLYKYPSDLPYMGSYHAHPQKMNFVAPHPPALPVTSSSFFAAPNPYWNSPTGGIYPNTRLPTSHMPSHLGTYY
Procedure, shortened: as §1

ELF1 = ELF1 (Homo sapiens, UniProt P32519 1-619)
Sequence of ELF1 (P32519 whole entry): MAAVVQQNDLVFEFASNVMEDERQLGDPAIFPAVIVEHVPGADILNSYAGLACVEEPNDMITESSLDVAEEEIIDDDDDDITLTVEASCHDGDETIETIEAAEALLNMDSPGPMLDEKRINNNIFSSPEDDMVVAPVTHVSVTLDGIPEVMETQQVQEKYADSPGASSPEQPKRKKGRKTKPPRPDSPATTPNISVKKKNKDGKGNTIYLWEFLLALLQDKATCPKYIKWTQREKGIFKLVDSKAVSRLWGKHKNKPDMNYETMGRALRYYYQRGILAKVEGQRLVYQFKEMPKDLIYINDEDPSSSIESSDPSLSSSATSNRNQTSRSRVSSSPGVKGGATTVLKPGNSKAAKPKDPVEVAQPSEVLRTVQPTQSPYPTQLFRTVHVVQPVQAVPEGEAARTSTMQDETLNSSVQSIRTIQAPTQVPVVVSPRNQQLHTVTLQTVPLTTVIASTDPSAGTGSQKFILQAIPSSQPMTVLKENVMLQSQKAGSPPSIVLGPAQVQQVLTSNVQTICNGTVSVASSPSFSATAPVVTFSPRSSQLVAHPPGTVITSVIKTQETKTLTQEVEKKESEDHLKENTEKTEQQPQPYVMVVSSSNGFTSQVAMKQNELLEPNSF
Procedure, shortened: as §1

EHF = target: T5, EHF (Homo sapiens, UniProt Q9NZC4 1-300)
T5 sequence: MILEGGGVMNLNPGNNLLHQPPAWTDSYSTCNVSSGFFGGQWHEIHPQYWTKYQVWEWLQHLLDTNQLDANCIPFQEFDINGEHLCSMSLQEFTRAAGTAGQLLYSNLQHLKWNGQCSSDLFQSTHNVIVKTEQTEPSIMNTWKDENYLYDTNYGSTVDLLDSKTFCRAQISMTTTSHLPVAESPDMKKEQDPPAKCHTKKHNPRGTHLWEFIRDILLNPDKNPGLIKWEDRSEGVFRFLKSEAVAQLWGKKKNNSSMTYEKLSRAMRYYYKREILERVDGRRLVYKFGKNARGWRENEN
Procedure, shortened: as §1

SPI1 = SPI1 (Homo sapiens, UniProt P17947 1-270)
Procedure, shortened: as §1

SPIB = SPIB (Homo sapiens, UniProt Q01892 1-262)
Sequence of SPIB (Q01892 whole entry): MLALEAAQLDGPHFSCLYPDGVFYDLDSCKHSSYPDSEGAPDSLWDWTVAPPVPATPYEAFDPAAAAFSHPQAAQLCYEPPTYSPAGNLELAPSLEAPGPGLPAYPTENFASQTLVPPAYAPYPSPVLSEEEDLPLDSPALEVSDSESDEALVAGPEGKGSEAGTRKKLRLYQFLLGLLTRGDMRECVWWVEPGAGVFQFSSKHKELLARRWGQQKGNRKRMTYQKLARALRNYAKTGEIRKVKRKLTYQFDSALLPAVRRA
Procedure, shortened: as §1

ELK3 = target: T6, ELK3 (Homo sapiens, UniProt P41970 1-407)
T6 sequence: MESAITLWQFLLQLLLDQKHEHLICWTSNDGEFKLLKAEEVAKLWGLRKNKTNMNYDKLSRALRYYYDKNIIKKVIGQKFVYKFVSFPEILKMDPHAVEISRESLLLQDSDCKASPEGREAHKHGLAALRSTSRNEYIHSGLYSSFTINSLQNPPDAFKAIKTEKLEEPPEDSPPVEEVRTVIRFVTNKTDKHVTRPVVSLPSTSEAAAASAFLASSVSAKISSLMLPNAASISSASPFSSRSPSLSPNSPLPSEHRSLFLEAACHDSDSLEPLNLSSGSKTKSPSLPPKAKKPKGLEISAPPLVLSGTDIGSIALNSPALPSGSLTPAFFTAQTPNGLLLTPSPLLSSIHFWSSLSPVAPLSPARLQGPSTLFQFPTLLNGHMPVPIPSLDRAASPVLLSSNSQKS
Procedure, shortened: as §1

With ATACAT the binding signal (FLI1) was 1.31 fold enrichment (6-mer frequency, TF over GST control), the binding signal (ELK1) was 1.15 fold enrichment (6-mer frequency, TF over GST control) and the binding signal (GABPA) was 1.25 fold enrichment (6-mer frequency, TF over GST control). The binding signal (ERG) was 1.34 fold enrichment (6-mer frequency, TF over GST control), the binding signal (ELF1) was 1.24 fold enrichment (6-mer frequency, TF over GST control) and the binding signal (EHF) was 1.21 fold enrichment (6-mer frequency, TF over GST control). The binding signal (SPI1) was 1.2 fold enrichment (6-mer frequency, TF over GST control), the binding signal (SPIB) was 1.26 fold enrichment (6-mer frequency, TF over GST control) and the binding signal (ELK3) was 1.32 fold enrichment (6-mer frequency, TF over GST control).
